Results filed as inconclusive are left out. Activity calls are given as the source filed them. Calls follow the shape of the dose curve; as a rule, active = well fitted activation curve with a large enough effect; inconclusive = small, poorly fitted or top-dose-only effect; inactive = no such curve, though single readings can be large or run the other way.
biological target: Rap guanine nucleotide exchange factor 4 (Homo sapiens) (UniProt Q8WZA2); assay: Confirmatory qHTS for agonist of cAMP-regulated guanine nucleotide exchange factor 4 (EPAC2) (AID 1645884); settings: EPAC2 GEF activity, Rap1B-BODIPY-GDP fluorescence; series mostly up to 154 µM; activation: at the top concentration;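 also: nucleotide exchange releases bodipy-GDP from Rap1 and this lowers its fluorescence; nearly all actives have a fitted effect of over 65% in size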
% is scaled to controls: 0 for no effect and ±100 for the full control effect.

Sequence of Rap guanine nucleotide exchange factor 4 (Homo sapiens) (Q8WZA2 whole entry, looked up): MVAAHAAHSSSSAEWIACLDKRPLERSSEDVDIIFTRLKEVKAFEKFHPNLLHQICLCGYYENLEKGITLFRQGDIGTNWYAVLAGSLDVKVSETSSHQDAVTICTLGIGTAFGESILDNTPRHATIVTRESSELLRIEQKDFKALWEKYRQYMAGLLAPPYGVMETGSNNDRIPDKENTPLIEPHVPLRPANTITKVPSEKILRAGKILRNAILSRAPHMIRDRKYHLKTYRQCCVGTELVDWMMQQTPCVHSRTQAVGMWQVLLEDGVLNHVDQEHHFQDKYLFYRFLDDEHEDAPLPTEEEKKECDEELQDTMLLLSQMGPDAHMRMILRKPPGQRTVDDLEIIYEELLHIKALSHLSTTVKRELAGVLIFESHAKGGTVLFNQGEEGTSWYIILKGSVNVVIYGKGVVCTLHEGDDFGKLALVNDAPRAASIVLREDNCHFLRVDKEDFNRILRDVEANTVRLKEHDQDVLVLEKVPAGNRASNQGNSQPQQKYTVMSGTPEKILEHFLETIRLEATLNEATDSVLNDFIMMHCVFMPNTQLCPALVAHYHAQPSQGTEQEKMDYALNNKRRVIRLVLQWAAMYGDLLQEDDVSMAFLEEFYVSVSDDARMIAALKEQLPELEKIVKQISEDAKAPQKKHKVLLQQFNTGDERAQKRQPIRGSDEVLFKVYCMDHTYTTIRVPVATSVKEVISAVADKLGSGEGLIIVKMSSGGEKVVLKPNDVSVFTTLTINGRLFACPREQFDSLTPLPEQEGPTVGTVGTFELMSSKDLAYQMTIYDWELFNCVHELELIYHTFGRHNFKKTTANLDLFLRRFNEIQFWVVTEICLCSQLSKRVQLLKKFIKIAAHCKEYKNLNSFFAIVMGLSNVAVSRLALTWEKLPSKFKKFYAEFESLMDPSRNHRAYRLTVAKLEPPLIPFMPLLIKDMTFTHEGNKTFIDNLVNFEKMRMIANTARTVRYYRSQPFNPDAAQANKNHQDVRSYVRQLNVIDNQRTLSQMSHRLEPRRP

activation, inactive:
O=S1(=O)CCN2C(Cc3ccc(SC(F)F)cc3)=CSC2=N1 -6.94%
O=S(=O)(NCc1ccccc1)c1ccc(S(=O)(=O)N(Cc2cccs2)CC2CCCO2)cc1 (stereo unspecified) -9.66%
CCc1ccc2oc(C(=O)Nc3ccccc3OC)cc(=O)c2c1 29.8% [at 83.8 µM, percent relative to cAMP agonist control]
CCO/C(C)=N/Oc1cc(OC)cc(OC)c1 -7.65%
Cc1ccc(C(CCN(Cc2ccccc2)C(=O)c2ccco2)c2ccco2)cc1 (stereo unspecified) -27.9%
CCCc1[nH]nc2c1C(c1cccnc1)C(C#N)=C(N)O2 (stereo unspecified) 5.78% [at 17.1 µM, percent relative to cAMP agonist control]
CN1C(=O)/C(=C\c2ccc(N(C)C)cc2)OC1=S 5.36%
COc1cc(OC)nc(Oc2cc(/C=N/O)ccc2OC)n1 -0.415% [at 17.1 µM, percent relative to cAMP agonist control]
COC(=O)C1=CN(c2ccc(F)cc2)C(N)=C(C#N)C1c1cccc(OC)c1OC (stereo unspecified) 4.9% [at 17.1 µM, percent relative to cAMP agonist control]
O=C1c2cc(O)c(O)cc2OC(c2ccc(O)c(O)c2)C1O (stereo unspecified) -4.05%
O=C(COc1ccccc1Cl)Nc1cccc(S(=O)(=O)NC2=NCCCCC2)c1 4.34%
O=C1CC(Cc2ccccc2)C(=O)N1CCc1ccc2c(c1)OCO2 (stereo unspecified) 2.14% [at 17.1 µM, percent relative to cAMP agonist control]
O=C(NCC1CCCO1)c1ccc(C(=O)NCC2CCCO2)cc1 (stereo unspecified) 5.86% [at 17.1 µM, percent relative to cAMP agonist control]
COc1cccc(C(c2nnnn2-c2c(C)cccc2C)N2CCN(C/C=C/c3ccccc3)CC2)c1OC (stereo unspecified) 3.11%
COc1ccc(CCNC(=O)CCCCCn2c(SCC(N)=O)nc3cc4c(cc3c2=O)OCO4)cc1OC 12.2% [at 83.8 µM, percent relative to cAMP agonist control]
CCNC(C(=O)c1c[nH]c2c(CC)cccc12)c1ccccc1 (stereo unspecified) -0.139%
Cc1ccc(CNS(=O)(=O)c2ccc(-n3cnnn3)c(C)c2)cc1 4.56% [at 17.1 µM, percent relative to cAMP agonist control]
COc1ccc(C2=CC(=O)C[C@H](COCc3ccccc3)N(C(=O)OC(C)(C)C)O2)cc1 19.7%
O=C(CCC(=O)N1CCSc2ccccc21)NCc1cccc(Cl)c1 1.67% [at 17.1 µM, percent relative to cAMP agonist control]
Cc1c(C(=O)N2CCCCC2)oc2ccc(Br)cc12 -1.16%
O=C1S/C(=C\c2ccc(O)c([N+](=O)[O-])c2)C(=O)N1c1ccccc1Cl -23.5%
COc1cc(OC)nc(Oc2cccc(Cl)c2C)n1 5.45%
O=c1[nH]c(/C=C/c2cccc([N+](=O)[O-])c2)c([N+](=O)[O-])c(=O)[nH]1 5.04%
CN(C)CCCN(C(=O)COc1ccc(Cl)cc1)c1nc2cc3c(cc2s1)OCCO3 8.97%
CCn1c(CNC(=O)COC)nc2ccccc21 3.77% [at 17.1 µM, percent relative to cAMP agonist control]
O=C(O)CCc1ccc(-c2ccccc2)n1-c1cccc(Br)c1 -4.27% [at 83.8 µM, percent relative to cAMP agonist control]
COc1ccccc1CCc1nnc(CCC(=O)N(C)Cc2cccc3ncccc23)o1 7.73%
COc1cc(/C=C2\SC(=O)N(CC(=O)Nc3cccc(C)c3)C2=O)cc([N+](=O)[O-])c1O -26.1%
C=CCn1c(C)cc(C(=O)Cn2ncc(Cl)c(Cl)c2=O)c1C -20.9%
COc1cc(-c2c(CCO)sc3ccccc23)cc(OC)c1OC 1.4% [at 17.1 µM, percent relative to cAMP agonist control]
COc1ccc(-c2cc(C(F)(F)F)nc(SCC(=O)NCCc3ccccc3)n2)cc1OC 4.81% [at 83.8 µM, percent relative to cAMP agonist control]
CN(Cc1ccccc1N1CCCC1)C(=O)c1cc2cc(Cl)ccc2o1 7.79%
CCOc1c(OC)cccc1C(=O)NCC1(c2ccccc2)CCCC1 -7.35%
O=C(OCc1c(-c2ccccc2)ncc2ccccc12)c1ccccc1C(F)(F)F 3.51%
CC(C)(C)[C@H](N)C(=O)N[C@H]1CCC2C3CC=C4C[C@@H](O)CC[C@]4(C)C3CC[C@@]21C (stereo partly specified) 3.5% [at 17.1 µM, percent relative to cAMP agonist control]
COc1ccc(C=NNc2ccc([N+](=O)[O-])cc2S(=O)(=O)Nc2ccccc2C(=O)O)cc1OC -2.2% [at 17.1 µM, percent relative to cAMP agonist control]

From PubChem BioAssay (NCATS)
